Screens as filed in PubChem BioAssay.
Hits are enriched below; roughly 1.9% of the tested compounds scored in any of these assays.
MsrA inhibitor = inhibits bovine methionine sulfoxide reductase A; purified bovine MsrA, absorbance read-out; inhibition, % at 15.5 µM; hit rate 0.75% among 360,000; AID 651718; in the data active = inhibition above about 4.5%
PLCb3 inh = PLC-beta3 (human) inhibition, primary screen; hit rate 0.18% among 370,000; inhibition, % at 12.2 µM; Purified PLC-beta3, fluorogenic substrate, fluorescence; Q01970
bovine MsrA act = activates bovine MsrA enzyme. AID 602163. activation, % at 10.6 µM. hit rate 0.3% among 360,000. purified bovine MsrA, absorbance read-out; in the data active = activation above about 7.5%
PLCg1 inh = inhibitors of human phospholipase C gamma1; purified PLC-gamma1, fluorogenic substrate, fluorescence; P19174; inhibition, % at 12.2 µM; hit rate 0.84% among 370,000; in the data active = inhibition above about 9.5%
Target sequence (P19174 whole entry, looked up): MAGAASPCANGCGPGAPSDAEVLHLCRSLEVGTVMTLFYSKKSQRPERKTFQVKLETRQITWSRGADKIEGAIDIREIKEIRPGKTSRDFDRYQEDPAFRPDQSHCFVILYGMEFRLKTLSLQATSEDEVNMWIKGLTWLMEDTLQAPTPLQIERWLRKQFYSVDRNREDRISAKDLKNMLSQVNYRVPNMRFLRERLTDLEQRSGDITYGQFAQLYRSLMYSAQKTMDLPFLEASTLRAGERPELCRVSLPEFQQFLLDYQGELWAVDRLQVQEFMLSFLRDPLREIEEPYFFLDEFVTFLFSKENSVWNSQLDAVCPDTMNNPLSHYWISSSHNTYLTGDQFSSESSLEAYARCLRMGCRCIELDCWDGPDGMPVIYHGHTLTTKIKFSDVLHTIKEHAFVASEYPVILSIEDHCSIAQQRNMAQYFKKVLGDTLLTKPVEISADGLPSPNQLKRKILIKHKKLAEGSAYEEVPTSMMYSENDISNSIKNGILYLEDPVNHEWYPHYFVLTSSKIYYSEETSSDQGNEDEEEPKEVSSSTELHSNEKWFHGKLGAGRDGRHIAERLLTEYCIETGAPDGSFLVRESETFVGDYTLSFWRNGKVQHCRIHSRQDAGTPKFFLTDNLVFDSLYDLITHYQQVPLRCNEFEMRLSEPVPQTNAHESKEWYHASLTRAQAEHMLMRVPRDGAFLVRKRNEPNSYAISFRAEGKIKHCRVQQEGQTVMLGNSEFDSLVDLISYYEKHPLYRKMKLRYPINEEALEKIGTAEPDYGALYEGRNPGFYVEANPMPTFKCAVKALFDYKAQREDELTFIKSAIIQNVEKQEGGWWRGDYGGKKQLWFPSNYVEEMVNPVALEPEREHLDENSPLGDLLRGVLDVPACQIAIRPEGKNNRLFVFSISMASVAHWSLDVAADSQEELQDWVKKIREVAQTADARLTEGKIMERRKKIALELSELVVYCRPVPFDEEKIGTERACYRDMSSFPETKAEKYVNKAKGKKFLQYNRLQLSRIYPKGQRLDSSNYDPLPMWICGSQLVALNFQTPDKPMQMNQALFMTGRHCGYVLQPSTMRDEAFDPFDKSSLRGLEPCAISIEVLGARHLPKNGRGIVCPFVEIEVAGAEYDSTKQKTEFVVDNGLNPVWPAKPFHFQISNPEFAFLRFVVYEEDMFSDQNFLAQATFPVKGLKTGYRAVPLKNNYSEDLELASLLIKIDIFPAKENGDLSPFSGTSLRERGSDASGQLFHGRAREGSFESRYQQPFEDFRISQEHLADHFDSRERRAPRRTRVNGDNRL
PLCgamma1 ctr = counter-screen for PLC-beta3 inhibitors: inhibitors of human PLC-gamma1; hit rate 3.1% among 3,300; shares compounds with PLCg1 inh; purified PLC-gamma1, fluorogenic substrate, fluorescence; inhibition, % at 12.3 µM; in the data active = inhibition above about 9.5%
PLCbeta3 conf = human PLC-beta3 inhibition, confirmation; AID 743261; purified PLC-beta3, fluorogenic substrate fluorescence; inhibition, % at 12.3 µM; hit rate 1% among 3,300; shares compounds with PLCg1 inh
Large screens that a line does not name were inactive (follow-up assays come after a bar, where shown). Rule as the data show it, unless noted: active = inhibition above about 11%; inactive = the rest.

O=S1(=O)c2ccc(N3CCSCC3)cc2Oc2ccccc2CN1Cc1cn(Cc2ccccc2C(F)(F)F)nn1	none (no result: MsrA inhibitor, bovine MsrA act)
Cn1cnc([N+](=O)[O-])c1Sc1nc(N)nc2c1ncn2Cc1ccccc1	none
C=CCN1C(=O)c2n[nH]c(C)c2C1c1ccc(C)cc1 (stereo unspecified)	none (no result: bovine MsrA act)
CC(=O)c1ccc(OCC(O)COc2ccc(C(C)=O)cc2)cc1	PLCg1 inh 11 | PLCgamma1 ctr inactive | PLCbeta3 conf inactive
O=C(CSc1nc2[nH]ncc2c(=O)[nH]1)NCc1ccc(F)cc1	PLCg1 inh 12 | PLCgamma1 ctr inactive | PLCbeta3 conf inactive
Cc1ccc(N(C(=O)CCC(=O)Nc2cc(C)on2)C(C(=O)NC2CCCC2)c2ccncc2)cc1 (stereo unspecified)	PLCg1 inh 10 | PLCgamma1 ctr inactive | PLCbeta3 conf inactive
O=C(NCCOCC(F)(F)C(F)F)c1cc(F)c(F)cc1Cl	PLCg1 inh 15 | PLCgamma1 ctr inactive | PLCbeta3 conf inactive
C[C@@H]1CCN(C2CC2)S(=O)(=O)c2c(cccc2N2CCC[C@@H]2CO)O1	none (no result: MsrA inhibitor, bovine MsrA act)
COc1cccc(C2(O)CCN(C(=O)C3CCC3)CC2)c1	PLCg1 inh 11.8 | PLCgamma1 ctr inactive | PLCbeta3 conf inactive
CC(C)[C@H](NC(=O)[C@@H](N)Cc1ccccc1)C(=O)N1CCC2CCN(Cc3ccccc3)CC21 (stereo partly specified)	none (no result: bovine MsrA act)
COc1c(C)cc(C(=O)C2CCCN(C(=O)/C=C/c3ccccn3)C2)cc1C (stereo unspecified)	PLCb3 inh 11, PLCg1 inh 11 | PLCgamma1 ctr inactive | PLCbeta3 conf inactive
CCCCCCn1c(=O)n2n(c1=O)C[C@]1(OC(=O)Nc3c(C)noc3C)CN(S(=O)(=O)c3ccc(C)cc3)C[C@]1(O)C2	none
CCc1cc(C(=O)NNC(=O)CCl)sc1C	PLCg1 inh 11 | PLCgamma1 ctr inactive | PLCbeta3 conf inactive
CCNC(=O)C1(C)CCN1CCS(=O)(=O)c1ccc(C)cc1 (stereo unspecified)	PLCb3 inh 13 | PLCgamma1 ctr inactive | PLCbeta3 conf inactive
COC(=O)[C@]12C[C@H](CC(=O)NCc3ccc(OC)c(OC)c3)C(=O)N(CCc3ccc(OC)c(OC)c3)C1=C[C@H](C1CCCC1)O[C@@H]2C	none (no result: MsrA inhibitor, bovine MsrA act)
O=C(CCCN1C(=O)/C(=C/c2ccco2)SC1=S)Nc1ccccc1C(=O)O	none
Cc1ccc(-n2c(Cc3cccs3)nnc2SCC(=O)Nc2cccc3ccccc23)cc1	PLCg1 inh 13 (no result: MsrA inhibitor, bovine MsrA act) | PLCgamma1 ctr inactive | PLCbeta3 conf inactive
COC(=O)c1cc(-c2ccc(C)cc2)n[nH]1	PLCg1 inh 10 | PLCgamma1 ctr inactive | PLCbeta3 conf inactive
CC(=O)NC[C@H]1O[C@@H](n2ccc(N)nc2=O)[C@H](O)[C@@H]1O	PLCg1 inh 10 | PLCgamma1 ctr inactive | PLCbeta3 conf inactive
CC(C)C[C@@H](CO)N1CCNCCC1=O	none
CCOC(=O)C1CCCN(C(=O)c2ccc3c(c2)CCO3)CC1 (stereo unspecified)	none
Nc1nonc1-n1nnc(C(=O)N/N=C/c2ccco2)c1-c1ccccc1	none
N#Cc1cc([N+](=O)[O-])cnc1Nc1ccccc1	PLCb3 inh 12, PLCg1 inh 10 | PLCgamma1 ctr inactive | PLCbeta3 conf inactive
C=CCN(CC#Cc1ccc(OC)cc1)CC=C	none (no result: MsrA inhibitor, bovine MsrA act)
CN(CC(O)CN)CC(O)CN1CCCCC1 (stereo unspecified)	PLCg1 inh 9.6 | PLCgamma1 ctr inactive | PLCbeta3 conf inactive
C=CCN1C(=O)[C@H](CC(=O)NCC23CC4CC(CC(C4)C2)C3)[C@@]2(C(=O)OC)CCCCC=C12	none (no result: MsrA inhibitor, bovine MsrA act)
Cc1cccc(NC(=S)NC(C)(C)CC(C)(C)C)c1	none
CN(CCOc1ccccc1)C(=O)c1ccc2c(c1)OCO2	none
O=[N+]([O-])c1cc(S(=O)(=O)N2CCCC2)ccc1N/N=C/c1ccccn1	none
O=c1c2ccccc2ncn1Cc1ccccc1	none
CCC(C)c1ccccc1NS(=O)(=O)c1cnn(CC)c1 (stereo unspecified)	PLCg1 inh 9.8 | PLCgamma1 ctr inactive | PLCbeta3 conf inactive
CC(=O)c1ccc(OCC(C)C)c(CC(C(N)=O)C(N)=O)c1	PLCb3 inh 12 | PLCgamma1 ctr inactive | PLCbeta3 conf inactive
O=C(c1ccc(N2C(=O)c3ccccc3C2=O)cc1)N1CCN(S(=O)(=O)c2ccccc2F)CC1	none
CC(=O)Oc1ccc(/C=N/NS(=O)(=O)c2ccccc2)cc1	PLCb3 inh 11 | PLCgamma1 ctr inactive | PLCbeta3 conf inactive
Cc1cc(=O)c2n(Cc3ccccc3Cl)nc[n+]2[nH]1	PLCg1 inh 14 | PLCgamma1 ctr inactive | PLCbeta3 conf inactive
O=S(=O)(Nc1nc2ccccc2s1)c1cc(F)ccc1F	PLCg1 inh 9.5 | PLCgamma1 ctr inactive | PLCbeta3 conf inactive
CC(=O)N1CCSc2ccc(S(=O)(=O)NCCc3cccc(C)c3)cc21	PLCg1 inh 16 | PLCgamma1 ctr inactive | PLCbeta3 conf inactive
C=C(C)[C@@H]1CC[C@]2(C(=O)O)CC[C@]3(C)C(CCC4[C@@]5(C)CC[C@H](O)C(C)(C)C5CC[C@]43C)C12 (stereo partly specified)	PLCg1 inh 9.5 | PLCgamma1 ctr inactive | PLCbeta3 conf inactive
COc1cc(S(=O)(=O)N2CCN(c3ccccc3)CC2)ccc1Cl	PLCg1 inh 10 | PLCgamma1 ctr inactive | PLCbeta3 conf inactive
Cn1c(N)c(C(=O)CSc2nc3ccccc3c(=O)n2Cc2ccccc2)c(=O)n(C)c1=O	PLCg1 inh 11 | PLCgamma1 ctr inactive | PLCbeta3 conf inactive
Clc1nnc(Cl)c2c1ncn2Cc1ccccc1	PLCg1 inh 11 | PLCgamma1 ctr inactive | PLCbeta3 conf inactive
Cc1ccc(NC(=O)CSc2n[nH]c(-c3ccco3)n2)c(C)c1	PLCg1 inh 10 | PLCgamma1 ctr inactive | PLCbeta3 conf inactive
CC1(C)Cc2c(c(=S)nc(-c3ccccc3)n2CCOCCO)CO1	none
Cc1ccc(NC(=O)N2CCC(c3nc4ccc(Cl)cc4[nH]3)CC2)cc1F	none (no result: MsrA inhibitor, bovine MsrA act)
Nc1cc(Cl)ccc1N1CCCCC1	none
O=C(NN1C(=O)NC2(CCCCC2)C1=O)c1ccc(Cl)c(Cl)c1	PLCg1 inh 12 | PLCgamma1 ctr inactive | PLCbeta3 conf inactive
COc1ccc(NC(=O)NC2(C)CCS(=O)(=O)C2)cc1 (stereo unspecified)	PLCg1 inh 12 | PLCgamma1 ctr inactive | PLCbeta3 conf inactive
COC(=O)/C=C1\OCc2c(F)cccc21	none (no result: bovine MsrA act)
Cn1cc(C(=O)N2CCCCCC2)c(=O)c2cc(S(=O)(=O)N3CCCCC3)ccc21	none
CCCCCCCCCCOC(=O)Cn1c(COc2ccc(OC)cc2)[n+](C)c2ccccc21	none (no result: MsrA inhibitor, PLCb3 inh, PLCg1 inh)
CC(=O)c1cccc(NC(=O)C2C3C=CC(C3=C(c3ccccc3)c3ccccc3)C2C(=O)O)c1 (stereo unspecified)	PLCg1 inh 10 | PLCgamma1 ctr inactive | PLCbeta3 conf inactive
O=C(NCc1c(F)cccc1F)C1CCCN(c2ncccn2)C1 (stereo unspecified)	none (no result: MsrA inhibitor, bovine MsrA act)
COc1ccc(/C=N/NS(=O)(=O)c2ccc(C)cc2)cc1OC(=O)c1ccccc1	PLCg1 inh 11 | PLCgamma1 ctr inactive | PLCbeta3 conf inactive
COc1ccc(/C=C/C(=O)NC(=S)Nc2ccc(S(=O)(=O)Nc3ccc(OC)nn3)cc2)cc1	none
C/C=C(\C)CN1CCCC(CO)(Cc2ccccc2)C1 (stereo unspecified)	PLCg1 inh 12 | PLCgamma1 ctr inactive | PLCbeta3 conf inactive
